Data published in PubChem BioAssay (NCATS).
Records with an inconclusive call do not appear. Activity calls are given as the source filed them. Calls follow the shape of the dose curve; as a rule, active = well fitted cell-killing curve with a large enough effect; inconclusive = small, poorly fitted or top-dose-only effect, or effect the other way; inactive = flat fitted curve, though single readings scatter.

Key:
Assay in all cases: Primary qHTS to identify gynecologic anti-cancer compounds using libraries of approved drugs and bioactive compounds (AID 1345084); also: nearly all actives have a fitted effect of over 55% in size
C33A = details: Gynecologic cancer cell panel viability, ATPlite luminescence, 48 h; series mostly up to 57.5 µM
Procedure, shortened: (§1)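 In this quantitative HTS, cell killing is estimated from loss of ATP-dependent luciferase light. Cells see five compound concentrations over a 48 h exposure.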

CAOV3 = details: Gynecologic cancer cell panel viability, ATPlite luminescence, 48 h; series mostly up to 57.5 µM
Procedure, shortened: as §1

CASKI = details: Gynecologic cancer cell panel viability, ATPlite luminescence, 48 h; series mostly up to 57.5 µM
Procedure, shortened: as §1

Es-2 = details: Gynecologic cancer cell panel viability, ATPlite luminescence, 48 h; series mostly up to 57.5 µM
Procedure, shortened: as §1

HeLa = details: Gynecologic cancer cell panel viability, ATPlite luminescence, 48 h; series mostly up to 57.5 µM
Procedure, shortened: as §1

Hek293T = details: Gynecologic cancer cell panel viability, ATPlite luminescence, 48 h, control line for the selectivity index; series mostly up to 57.5 µM
Procedure, shortened: as §1

JEG-3 = details: Gynecologic cancer cell panel viability, ATPlite luminescence, 48 h; series mostly up to 57.5 µM
Procedure, shortened: as §1
% is scaled to controls: 0 for no effect and ±100 for the full control effect; potency is read from the fitted curve at half-maximal effect.

CC1CC(O)CC(C)(C)C1(O)CCO (stereo not given)
inactive: Potency (C33A) | Potency (CAOV3) | Potency (CASKI) | Potency (Es-2) | Potency (HeLa) | Potency (Hek293T) | Potency (JEG-3)

CC(/C=C/C1(O)C2(C)COC1(C)CC(=O)C2)O[C@@H]1O[C@H](CO)[C@@H](O)[C@H](O)[C@H]1O (stereo not given in full)
inactive: Potency (C33A) | Potency (CAOV3) | Potency (CASKI) | Potency (Es-2) | Potency (HeLa) | Potency (Hek293T) | Potency (JEG-3)

C=C1C(=O)OC2CC(C)=C(C(C)CCCO[C@@H]3O[C@H](CO)[C@@H](O)[C@H](O)[C@H]3O)C(O)C12 (stereo not given in full)
inactive: Potency (C33A) | Potency (CASKI) | Potency (Es-2) | Potency (HeLa) | Potency (Hek293T) | Potency (JEG-3)

O=C(O)c1cnn(-c2nc3cc(OC(F)(F)F)c(Cl)cc3[nH]2)c1
inactive: Potency (C33A) | Potency (CAOV3) | Potency (Es-2) | Potency (HeLa) | Potency (Hek293T) | Potency (JEG-3)

CCOc1cc2ncc(C#N)c(Nc3ccc(OCc4ccccn4)c(Cl)c3)c2cc1NC(=O)/C=C/CN(C)C
inactive: Potency (C33A) | Potency (CAOV3) | Potency (Es-2) | Potency (Hek293T) | Potency (JEG-3)

COc1cc(/C=C/C(=O)OC[C@H]2O[C@H](O[C@]3(CO)O[C@H](CO)[C@@H](O)[C@@H]3O)[C@H](O)[C@@H](O)[C@@H]2O)cc(OC)c1O
inactive: Potency (C33A) | Potency (CAOV3) | Potency (CASKI) | Potency (Es-2) | Potency (HeLa) | Potency (Hek293T) | Potency (JEG-3)

NC(=O)c1cccc(-c2cc(O)cc(OC(=O)NC3CCCCC3)c2)c1
inactive: Potency (C33A) | Potency (CAOV3) | Potency (CASKI) | Potency (Es-2) | Potency (HeLa) | Potency (Hek293T) | Potency (JEG-3)

OCc1ccccc1O[C@@H]1O[C@H](CO)[C@@H](O)[C@H](O)[C@H]1O
inactive: Potency (C33A) | Potency (CAOV3) | Potency (CASKI) | Potency (Es-2) | Potency (HeLa) | Potency (Hek293T) | Potency (JEG-3)

CC(C)Nc1cc(-c2c[nH]c(C(=O)N[C@H](CO)c3cccc(Cl)c3)c2)c(Cl)cn1
inactive: Potency (C33A) | Potency (CAOV3) | Potency (CASKI) | Potency (HeLa) | Potency (Hek293T) | Potency (JEG-3)

O=C(/C=C/c1ccc(O)c(O)c1)OCc1ccccc1O[C@@H]1O[C@H](CO)[C@@H](O)[C@H](O)[C@H]1O
inactive: Potency (C33A) | Potency (CAOV3) | Potency (CASKI) | Potency (Es-2) | Potency (HeLa) | Potency (Hek293T) | Potency (JEG-3)

C[C@@H]1O[C@@H](OC[C@H]2O[C@@H](OCCc3ccccc3)[C@H](O)[C@@H](O)[C@@H]2O)[C@H](O)[C@H](O)[C@H]1O
inactive: Potency (C33A) | Potency (CAOV3) | Potency (CASKI) | Potency (Es-2) | Potency (HeLa) | Potency (Hek293T) | Potency (JEG-3)

Oc1ccc([C@H]2COc3cc(O)ccc3C2)cc1
inactive: Potency (C33A) | Potency (CAOV3) | Potency (CASKI) | Potency (Es-2) | Potency (Hek293T) | Potency (JEG-3)

Cc1ccc2c(c1)C=Cc1cc(C)ccc1C2c1cn(Cc2ccc(C(=O)Nc3nn[nH]n3)o2)c(=O)[nH]c1=S
inactive: Potency (C33A) | Potency (CASKI) | Potency (Es-2) | Potency (HeLa) | Potency (Hek293T) | Potency (JEG-3)

CC(C)CC(=O)n1cc(C(N)=O)c(=O)cc1C(O)c1ccccc1 (stereo not given)
inactive: Potency (C33A) | Potency (CAOV3) | Potency (CASKI) | Potency (Es-2) | Potency (HeLa) | Potency (Hek293T) | Potency (JEG-3)

C=C1C(O[C@@H]2O[C@H](CO)[C@@H](O)[C@H](O)[C@@H]2O)CC2C(C)(C)C(O)CCC2(C)C1CC/C(C)=C\CO (stereo not given in full)
inactive: Potency (C33A) | Potency (CAOV3) | Potency (CASKI) | Potency (Es-2) | Potency (HeLa) | Potency (Hek293T) | Potency (JEG-3)

COc1cc(C2Oc3c(OC)cc(CCCO[C@@H]4O[C@H](CO)[C@@H](O)[C@H](O)[C@H]4O)cc3C2CO)ccc1O (stereo not given in full)
inactive: Potency (C33A) | Potency (CASKI) | Potency (Es-2) | Potency (HeLa) | Potency (Hek293T) | Potency (JEG-3)

COc1ccc(/C=C/C(=O)O[C@@H]2[C@@H](O)[C@H](C)O[C@@H](OC3C4C=COC(O[C@@H]5O[C@H](CO)[C@@H](O)[C@H](O)[C@H]5O)C4C4(CO)OC34)[C@@H]2O)cc1OC (stereo not given in full)
inactive: Potency (C33A) | Potency (CASKI) | Potency (Es-2) | Potency (HeLa) | Potency (Hek293T) | Potency (JEG-3)

COC(=O)C1=COC(O[C@@H]2O[C@H](CO)[C@@H](O)[C@H](O)[C@H]2O)/C(=C\COC(=O)c2ccc(OC3OC(CO)C(O)C(O)C3O)c(OC)c2)C1CC(=O)OCCc1ccc(O)cc1 (stereo not given in full)
inactive: activity change, negative = cytotoxicity (C33A) 7.7% [at 11.6 µM] | activity change, negative = cytotoxicity (CASKI) 3.94% [at 11.6 µM] | activity change, negative = cytotoxicity (Es-2) 1.38% [at 11.6 µM] | activity change, negative = cytotoxicity (HeLa) 2.44% [at 11.6 µM] | activity change, negative = cytotoxicity (Hek293T) 17.6% [at 11.6 µM] | activity change, negative = cytotoxicity (JEG-3) 2.03% [at 11.6 µM]

CNC(=O)c1ccc(Nc2ncc(C(F)(F)F)c(NCc3nccnc3N(C)S(C)(=O)=O)n2)cc1
active: Potency (Es-2) 17.8 µM | Potency (HeLa) 10 µM | Potency (Hek293T) 8.91 µM

CCC(CCO[C@@H]1O[C@H](CO[C@H]2OC[C@](O)(CO)[C@H]2O)[C@@H](O)[C@H](O)[C@H]1O)C(C)(C)O (stereo not given in full)
inactive: Potency (C33A) | Potency (CASKI) | Potency (Es-2) | Potency (HeLa) | Potency (Hek293T) | Potency (JEG-3)

COc1cc(N2CCC(N(C)C)CC2)ccc1Nc1ncc(Cl)c(Nc2ccccc2P(C)(C)=O)n1
active: Potency (CAOV3) 3.55 µM | Potency (CASKI) 7.08 µM | Potency (Es-2) 11.2 µM | Potency (HeLa) 3.16 µM | Potency (Hek293T) 10 µM

CN(NC(=O)CC(=O)NN(C)C(=S)c1ccccc1)C(=S)c1ccccc1
inactive: Potency (CASKI) | Potency (Es-2) | Potency (HeLa) | Potency (Hek293T) | Potency (JEG-3)
